The source of these data is PubChem BioAssay (NCI).

Compounds without any hit were thinned out: in the full panel of roughly 83,000, 20% have a hit.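 Single-concentration screen, 48 h exposure, 96-well plates. Endpoint: percent growth. Below 10 = active.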 Values without a mark were called inactive. Calls of active or inactive are those of the source.

Test systems include NCI-H23 lung; NCI-H226 lung; NCI-H322M lung; HOP-62 NSCLC; NCI-H460 lung; HOP-92 NSCLC; A549/ATCC NSCLC; 786-0 renal; COLO 205 colon; DU-145 prostate; K-562 leukemia; MALME-3M melanoma; MDA-MB-231 breast; RXF 393 renal; SF-268 CNS; SF-295 CNS; SF-539 CNS; UACC-257 melanoma; M14 melanoma.
Holding throughout (assay): NCI-60 one-dose screen, 48 h (100 = growth as untreated, 0 = no growth, -100 = all killed)
Settings in all cases: 10 µM unless noted

For the compound `CCCCCCC(CC#N)(CCC)CCCC` (stereo unspecified), the growth is 110% in the assay with NCI-H23 lung; 96.7% with NCI-H226 lung; 113% in the assay with NCI-H322M lung; 111% with HOP-62 NSCLC; 98.9% with NCI-H460 lung; 73.9% in the assay on HOP-92 NSCLC. The growth in the assay on A549/ATCC NSCLC was 103%; in the assay on 786-0 renal, 108%; in the assay on COLO 205 colon, 129%; in the assay on DU-145 prostate, 121%; in the assay on K-562 leukemia, 106%; in the assay on MALME-3M melanoma it was 100%. Besides, the growth was 106% in the assay with MDA-MB-231 breast; 106% in the assay with RXF 393 renal; 115% in the assay on SF-268 CNS; 39.5% in the assay with SF-295 CNS; 85.3% in the assay with SF-539 CNS; 104% in the assay with UACC-257 melanoma. The growth with M14 melanoma was 110%.

For the compound `OC(c1ccccc1)C(NCc1ccccc1)c1ccccc1` (stereo unspecified), the growth is 93.5% in the assay with NCI-H23 lung; 97.7% in the assay with NCI-H226 lung; 97.8% in the assay with NCI-H322M lung; 90.5% in the assay with HOP-62 NSCLC; 100% in the assay on NCI-H460 lung; 71.8% in the assay on HOP-92 NSCLC. The growth with A549/ATCC NSCLC was 101%; in the assay with 786-0 renal, 87.2%; in the assay on COLO 205 colon, 116%; in the assay on DU-145 prostate it was 117%; in the assay with K-562 leukemia, 106%; in the assay with MALME-3M melanoma, 104%. Also, the growth with MDA-MB-231 breast is 98.3%; in the assay on RXF 393 renal, 107%; in the assay on SF-268 CNS, 92.8%; in the assay on SF-295 CNS it was 94%; with SF-539 CNS, 90.6%; with UACC-257 melanoma it was 110%. Also, in the assay with M14 melanoma, the growth was 79.9%.

Regarding `CC1(C)CC2(C)CC(=O)C1C(C(=O)O)C2C(=O)O` (stereo unspecified), the growth was 106% with NCI-H23 lung; 107% in the assay on NCI-H226 lung; 104% with NCI-H322M lung; 105% in the assay on HOP-62 NSCLC; 112% in the assay on NCI-H460 lung; 113% in the assay on HOP-92 NSCLC. The growth was 109% in the assay with A549/ATCC NSCLC; 123% in the assay on 786-0 renal; 107% in the assay on COLO 205 colon; 120% in the assay on DU-145 prostate; 104% in the assay with K-562 leukemia; 110% in the assay with MALME-3M melanoma. Further, the growth is 107% in the assay with MDA-MB-231 breast; 103% in the assay on RXF 393 renal; 105% in the assay with SF-268 CNS; 105% with SF-295 CNS; 108% in the assay with SF-539 CNS; 107% with UACC-257 melanoma. Moreover, in the assay on M14 melanoma, the growth was 119%.

Take `COC(=O)C1=CCC(n2cnc3c(N)ncnc32)O1` (stereo unspecified): the growth in the assay with NCI-H23 lung is 92%; in the assay on NCI-H226 lung it was 87.5%; in the assay with NCI-H322M lung, 94.4%; with HOP-62 NSCLC it was 94.3%; with NCI-H460 lung it was 121%; with HOP-92 NSCLC, 89.9%. Moreover, the growth is 96.5% in the assay with A549/ATCC NSCLC; 107% in the assay on 786-0 renal; 103% in the assay with COLO 205 colon; 113% with DU-145 prostate; 91.8% with K-562 leukemia; 108% with MALME-3M melanoma. The growth was 98.5% in the assay with MDA-MB-231 breast; -7.73% (active) in the assay on RXF 393 renal; 121% with SF-268 CNS; 113% with SF-295 CNS; 98% in the assay on SF-539 CNS; 105% with UACC-257 melanoma. Moreover, the growth in the assay with M14 melanoma was 105%.

As to `COc1cccc(-c2nc(-c3ccc(N)cc3)co2)c1`, the growth in the assay on NCI-H23 lung is 106%; with NCI-H226 lung it was 94.2%; in the assay with NCI-H322M lung, 102%; in the assay on HOP-62 NSCLC, 108%; in the assay on NCI-H460 lung, 115%; in the assay on HOP-92 NSCLC it was 86.8%. The growth in the assay with A549/ATCC NSCLC is 84.9%; with 786-0 renal it was 94.4%; with COLO 205 colon it was 141%; with DU-145 prostate, 102%; in the assay on K-562 leukemia, 84.5%; in the assay with MALME-3M melanoma, 114%. The growth with MDA-MB-231 breast was 88.1%; in the assay with RXF 393 renal, 93.2%; with SF-268 CNS, 128%; with SF-295 CNS, 92.8%; in the assay with SF-539 CNS, 110%; in the assay with UACC-257 melanoma, 93.1%. Further, the growth with M14 melanoma was 91.1%.

For the compound `O=C(c1ccccc1)C(CN1CCCCC1)c1ccccc1` (stereo unspecified), the growth in the assay on NCI-H23 lung was 91.4%; in the assay with NCI-H226 lung, 91.6%; in the assay with NCI-H322M lung it was 88.3%; with HOP-62 NSCLC it was 68.2%; in the assay on NCI-H460 lung it was 68.7%; with HOP-92 NSCLC, -12.2% (active). Besides, the growth in the assay on A549/ATCC NSCLC is 79.9%; in the assay with 786-0 renal it was 1.38% (active); in the assay on COLO 205 colon, 10.1%; in the assay on DU-145 prostate, 23.2%; in the assay with K-562 leukemia it was 0.176% (active); in the assay with MALME-3M melanoma it was -3.92% (active). Moreover, the growth is 22.6% with MDA-MB-231 breast; 42.4% with RXF 393 renal; 58.6% in the assay on SF-268 CNS; 98.8% in the assay on SF-295 CNS; -15.7% (active) in the assay on SF-539 CNS; 25.6% in the assay on UACC-257 melanoma. Also, the growth in the assay on M14 melanoma was -74.3% (active).

Consider `COc1cnc2c(c1)C(=O)c1c-2n(CCCN2CCNCC2)c(=O)c2cc(F)ccc12`, for which the growth is -3.16% (active) with NCI-H23 lung; -57.6% (active) in the assay on NCI-H226 lung; 13.7% with NCI-H322M lung; -8.55% (active) with HOP-62 NSCLC; -58.4% (active) in the assay with NCI-H460 lung; -7.94% (active) in the assay on HOP-92 NSCLC. For the same compound, the growth in the assay on A549/ATCC NSCLC was -70.4% (active); with 786-0 renal, -94.3% (active); with COLO 205 colon, -10.5% (active); with DU-145 prostate, -0.602% (active); in the assay on K-562 leukemia, -65.9% (active); in the assay on MALME-3M melanoma, -60.7% (active). In addition, the growth was 9.36% (active) in the assay with MDA-MB-231 breast; -36% (active) in the assay with RXF 393 renal; 6.43% (active) in the assay with SF-268 CNS; 0.838% (active) in the assay on SF-295 CNS; -64.2% (active) in the assay with SF-539 CNS; 10.8% in the assay with UACC-257 melanoma. The growth with M14 melanoma is -56.7% (active).

As to `CCCCc1n(Cc2ccc3ccccc3c2)cc[n+]1Cc1ccc2ccccc2c1`, the growth in the assay on NCI-H23 lung is -23.8% (active); with NCI-H226 lung, -0.475% (active); in the assay with NCI-H322M lung it was 23.3%; with HOP-62 NSCLC it was -2.71% (active); with NCI-H460 lung, -13.1% (active); in the assay with HOP-92 NSCLC it was -38.2% (active). The growth in the assay on A549/ATCC NSCLC is 29.8%; in the assay with 786-0 renal it was -18.4% (active); in the assay with COLO 205 colon, -77.1% (active); in the assay on DU-145 prostate, 13.6%; with K-562 leukemia, -17.9% (active); in the assay on MALME-3M melanoma it was -52.8% (active). The growth in the assay on MDA-MB-231 breast was -92.9% (active); with RXF 393 renal, -42.7% (active); in the assay with SF-268 CNS, -12.6% (active); with SF-295 CNS, -14.1% (active); in the assay with SF-539 CNS, -4.06% (active); in the assay with UACC-257 melanoma, -33.8% (active). In addition, the growth with M14 melanoma is -75.2% (active).

Regarding `CCc1nn2c(-c3ccc(Cl)cc3C)c(-c3cc(OC)c(OC)c(OC)c3)nc2s1`, the growth in the assay on NCI-H23 lung is 88.9%; with NCI-H226 lung, 87%; in the assay with NCI-H322M lung, 69.7%; with HOP-62 NSCLC, 84.7%; in the assay on NCI-H460 lung, 84.8%; with HOP-92 NSCLC, 58.1%. Moreover, the growth is 82.7% with A549/ATCC NSCLC; 72.9% with 786-0 renal; 81.2% in the assay on COLO 205 colon; 91.7% with DU-145 prostate; 78.4% in the assay with K-562 leukemia; 68% in the assay with MALME-3M melanoma. Also, the growth is 73.8% in the assay with MDA-MB-231 breast; 85.2% in the assay on RXF 393 renal; 93.4% with SF-268 CNS; 95.3% in the assay on SF-295 CNS; 92.6% in the assay with SF-539 CNS; 103% with UACC-257 melanoma. The growth in the assay with M14 melanoma was 76.7%.
